Test results: PubChem BioAssay (NCI)
This is part of a sample that, as a whole, favours compounds with a hit. Of some 83,000 tested, about 20% had one in any assay.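 Testing used 96-well plates and a 48-hour single-concentration exposure. Example: -40 means 40% of the starting cells died.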 Unmarked numbers belong to inactive results. Activity calls are given as the source filed them. Rule for the calls: active = growth percent below 10; inactive = the rest.

System: MDA-MB-468 breast
Assay: NCI-60 one-dose screen, 48 h (100 = growth as untreated, 0 = no growth, -100 = all killed)
Details: 10 µM unless noted

| SMILES | growth |
| --- | --- |
| COc1cccc(N2CCN(c3ncnc4c3[nH]c3ccc(F)cc34)C[C@@H]2C)c1 | -12.5% (active) |
| CC(C)[C@@H](C)/C=C/[C@@H](C)[C@H]1CCC2=C3C=CC4=CC(=O)CC[C@]4(C)[C@H]3CC[C@@]21C | 97.3% |
| COCCOc1ccc(-c2nc3ccc(-c4nc5ccc(N6CCN(C)CC6)cc5[nH]4)cc3[nH]2)cc1 | -22.5% (active) |
| COc1cc2cc3cc4cc(OC)c(OC)cc4c(C)[n+]3cc2cc1OC (tested in a mixture with another compound) | 44% |
| Cc1nc(Nc2ccc(NC(=S)Nc3ccccc3)cc2)c2ccccc2n1 | 109% |
| CC1=C(C#N)C(C)(C)C(C#N)=C(C)N1 | 98.6% |
| COc1ccc(OC)c2c1[nH]c(=O)c1c3ccccc3cn21 | -23.3% (active) |
| NC(CSSCC(N)C(=O)O)C(=O)O (stereo not given) | -17% (active) |
| COc1ccc(C(=O)c2cc(C)c(OC)c(C)c2)c(OC)c1N(C(=O)C(Cl)Cl)C(=O)C(Cl)Cl | 21.6% |
| CCCCCCNC(=O)Oc1ccc(/C(=C(/C)Cc2ccc(OC)cc2)c2ccc(OCCN(C)C)cc2)cc1 | 62.9% |
| Cc1cc(C)c2nc(C)c(C)[n+]([O-])c2c1 | 101% |
| Nc1ccc(-c2csc(-n3[nH]c(=O)ccc3=O)n2)cc1 | 99.3% |
| Nc1c(Cl)cc([N+](=O)[O-])cc1Br | 92.3% |
| COc1ccc(-c2cc(/C=C3\C(=O)Nc4ccc(Cl)cc43)[nH]n2)cc1 | 41.7% |
| CCCCNC(=O)c1ccc(OCC)cc1 | 117% |
| Cn1cc(CNc2nc3ccc(OC/C(=C/F)CN)cc3o2)ccc1=O | 107% |
| COc1c(C(=O)/C=C/c2ccc(C)o2)c(O)cc2occc12 | 30.7% |
| COc1cc2c3c(n(CCCN4CCC[C@H]4C(N)=O)c(=O)c2cc1OC)-c1cc2c(cc1C3=O)OCO2 | 11.8% |
| c1ccc(CSc2nnc3c4c5c(sc4nc(-c4cccnc4)n23)CCCCCC5)cc1 | 0.132% (active) |
| O=C(NCCOCCOCCOCCNC(=O)c1cc2c(o1)C(=O)c1ccccc1C2=O)NC12CC3CC(CC(C3)C1)C2 | -33.8% (active) |

| SMILES | growth |
| --- | --- |
| CN(C)c1ccc(-c2ccc(-c3ccc(C(=N)N)c(F)c3)s2)cc1 | -83.6% (active) |
| CC(=O)N1c2ccccc2NC2=C(C(=O)N(C)C2(C)C)C1C (stereo not given) | 19.2% |
| O=C(c1ccc(Cl)cc1)C1C(c2ccccc2)C1[N+](=O)[O-] (stereo not given) | 111% |
| COC(=O)c1c2c(c(C)[n+]([O-])c1C)C(=O)C(NCc1ccc(F)c(F)c1)=CC2=O | -26.1% (active) |
| O=C(O)C(C(=O)O)c1cccc2ccccc12 | 101% |
| O=C1c2cc3c(cc2-c2c1c1cc(Cl)c(Cl)cc1c(=O)n2C[C@H](O)CO)OCO3 | -54.1% (active) |
| COc1ccc(/C=C2/CN(CCC#N)C/C(=C\c3ccc(OC)cc3)C2=O)cc1 | -28% (active) |
| O=C(Nc1cccc2c1CCCC2)c1cc2ccccc2cc1O | 33.8% |
| NC(=O)c1cccc(-n2ccc3cc(NC(=O)Nc4ccc(Cl)c(Cl)c4)ccc32)n1 | 60.8% |
| O=C(/C=C/c1ccccc1)Nc1ncc(Cc2ccccc2)s1 | 29.7% |
| CSc1ccc(N=C=C(c2ccccc2)c2ccccc2)cc1 | 97.1% |
| Oc1ccc(-c2cnc(-c3ccccc3)[nH]2)c(O)c1 | 109% |
| Cc1nc(Nc2cccnc2)sc1C(=O)/C=C/c1ccc(F)cc1 | 26.7% |
| COc1ccc(/C=C2\Oc3cc(OCCCN4CCCC4)ccc3C2=O)c(OC)c1 | 62% |
| CS(=O)(=O)c1ccc2c(c1)c1c(n2Cc2ccc(Cl)cc2)CCCC1 | 50.4% |
| COc1ccc(C2=Nc3c(N)ncnc3NC(c3cccc(Nc4ccnc5cc(C(F)(F)F)ccc45)c3)C2)cc1 (stereo not given) | 46.9% |
| CN(C)c1ccc(-c2c(NC(C)(C)C)nc3c(OCCc4ccccc4)cccn23)cc1 | -19.6% (active) |
| COc1ccc(CNCCCN2C(=O)c3ccc4c5c(ccc(c35)C2=O)C(=O)N(CCCNCCCCNCCCN)C4=O)c(OC)c1OC | -85.6% (active) |
| COc1ccc(-c2nnc(SC/C(=N\O)c3ccccc3)o2)cc1 | 97% |
| C/C(=N\NC(=O)Nc1ccccc1)c1nnn(-c2ccc([N+](=O)[O-])cc2)c1C | 104% |
